{
  "source": "PubChem BioAssay AID624002",
  "about": "(National Center for Advancing Translational Sciences (NCATS), 2012)",
  "note": "The other results are listed elsewhere or left out. Inconclusive results are not listed. A number with no mark means an inactive call. The source made the active and inactive calls. The call rests on the fitted dose curve; in most records, active means well fitted inhibition curve with a large enough effect; inconclusive means small, poorly fitted or top-dose-only effect; inactive means no such curve, though single readings can be large or run the other way. Potency means the concentration at half of the fitted maximal effect.",
  "data": [
    {"molecular_target": "Isocitrate dehydrogenase [NADP] cytoplasmic (Homo sapiens) (UniProt O75874)", "sequence (O75874 whole entry R132H, stated change not applied)": "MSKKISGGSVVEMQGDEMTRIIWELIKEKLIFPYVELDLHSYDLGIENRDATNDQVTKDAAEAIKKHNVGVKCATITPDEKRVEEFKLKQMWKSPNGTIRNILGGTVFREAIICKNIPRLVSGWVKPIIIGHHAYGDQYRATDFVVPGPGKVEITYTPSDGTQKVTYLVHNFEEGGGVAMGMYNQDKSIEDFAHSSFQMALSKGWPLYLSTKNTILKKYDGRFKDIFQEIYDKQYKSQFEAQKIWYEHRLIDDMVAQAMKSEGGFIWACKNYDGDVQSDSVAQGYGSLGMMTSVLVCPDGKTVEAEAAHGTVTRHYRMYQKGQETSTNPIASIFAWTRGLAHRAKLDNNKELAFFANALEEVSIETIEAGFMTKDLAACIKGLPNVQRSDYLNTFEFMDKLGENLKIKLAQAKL", "experiment": "qHTS for Inhibitors of mutant isocitrate dehydrogenase 1 (IDH1): Confirmation of Cherrypicks; further: nearly all actives have a fitted effect of over 50% in size", "conditions": "IDH1 R132H enzyme, NADPH diaphorase/resazurin fluorescence; series mostly up to 76.6 µM; activity change, negative = inhibition: at the top concentration", "text": "Malignant glioblastomas (WHO grade IV), including primary and secondary glioblastomas, are among the most lethal with a median survival of one year, and unfortunately they are also the most prevalent type of brain tumors. By and large the standard of care of gliomas remains the use of the oral alkylating agent temozolomide and radiotherapy following surgical tumor resection. There is an urgent unmet medical need for novel therapeutics for gliomas. IDH mutations occur in up to 70% of grade II-IV secondary glioblastomas, and IDH1 R132H is the most prevalent mutation. […] Wild-type IDH1 catalyzes the conversion of isocitrate to -ketoglutarate with the concomitant reduction of NADP+ to NADPH. In contrast, IDH1 R132H catalyzes the conversion of -ketoglutarate to 2-hydroxyglutarate (2-HG) with the concomitant oxidation of NADPH to NADP+ [5]. Recently, a second significant advancement for the field was the finding that IDH is an oncogene, and that its metabolic product 2-HG may contribute to the pathogenesis of IDH-mutated cancers. […] Although this link to cancer is tantalizing, the direct evidence of how 2-HG drives pathogenesis of gliomas and AML remains a subject of further research. The goal of this screen is to find small-molecule inhibitors of IDH1 R132H using a biochemical assay that measures substrate NADPH consumption through the use of a diaphorase/resazurin-coupled system. Inhibition of the IDH1 R132H enzymatic reaction leads to an increase in the amount of NADPH relative to a DMSO control and a concomitant increase in the fluorescence of the diaphorase/resazurin enzyme product resorufin at 590 nm. Compounds were screened as a concentration-titration series that ranged from 76 microM to 0.15 uM. NIH Molecular Libraries Probe Production Network [MLPCN] NIH Chemical Genomics Center [NCGC] MLSCN Grant: R03 DA032129 PI Name: Dr. Lenny Dang\nEnzyme buffer was dispensed into black, solid 1536-well plates at 3 microL/well in 20 mM Tris buffer, pH 7.5, containing final concentrations of 10 mM MgCl2, 20 mM NaCl, 0.001% Tween20, 0.05% BSA, 2 mM beta-ME and 5.2 nM IDH1 R132H. Then, 23 nL of compounds or DMSO were delivered to each well using a pin tool. The inherent compound fluorescence was measured at this point at 590 nm on a ViewLux plate reader (Ex 525, Em 598, bodipy filter). The substrate buffer (3 uL; 20 mM Tris buffer, pH 7.5, containing final concentrations of 10 mM MgCl2, 20 mM NaCl, 0.001% Tween20, 0.05% BSA, 0.008 mM NADPH, and 1 mM a-ketoglutarate) was added to start the enzymatic reaction, and the plate was briefly spun at 270xg. After the reaction was allowed to progress for 80 minutes at room temperature, the remaining NADPH was detected with the diaphorase/resazurin-coupled system. Three microL of detection buffer (20 mM Tris buffer, pH 7.5, containing final concentrations of 10 mM MgCl2, 20 mM NaCl, 0.001% Tween20, 0.05% BSA, 0.53 uM diaphorase and 0.012 mM resazurin) was added, and after 5 minutes the fluorescence at 590 nm was measured on an Envision plate reader (Ex 544, Em 590, bodipy filter, 10 flashes). The %Activity was determined from the corrected fluorescence values. As no specific IDH1 R132H inhibitors have been identified in the literature, 1x (5.2 nM) and 0x IDH1 R132H enzyme controls (untreated) were included to normalize % Activity of identified inhibitors; 0x enzyme values corresponded to 100 % Activity (full inhibition), while 1x IDH1 R132H enzyme values were used to normalize 0 %A ctivity (no inhibition). Concentration-response curves were fitted to the signals arising from the resulting fluorescence. The concentration-response curves were then classified based on curve quality (r2), response magnitude and degree of measured activity, and compounds were subsequently categorized based on their curve class. […] Keywords: Isocitrate dehydrogenase, IDH1, IDH1 R132H, 2-HG, 2-hydroxyglutarate, AML, glioma, MLSMR, MLPCN, NIH Roadmap, qHTS, NCGC", "units": {"activity change, negative = inhibition": "%"}, "values": [
      {"smiles": "CC(C)Nc1nc(N(c2ccccc2)c2ccccc2)nc(-n2ccnc2)n1", "Potency": "39.8 µM (active)"},
      {"smiles": "COc1cc2c(-c3ccc4c(c3)OCO4)c(-c3ccsc3)oc(=O)c2cc1OC", "Potency": "6.31 µM (active)"},
      {"smiles": "COc1ccc(/C=C2/SC(=O)N(CCCCCC(=O)Nc3ccccc3C(=O)O)C2=S)cc1", "Potency": "39.8 µM (active)"},
      {"smiles": "Cc1cccc(N(C(=O)Cc2cccs2)C(C(=O)NC2CCCC2)c2ccsc2)c1", "note": "(centres undefined)", "Potency": "3.55 µM (active)"},
      {"smiles": "COc1ccc(/C=N/Nc2cc(N3CCOCC3)nc(C)n2)c(OC)c1", "Potency": "15.8 µM (active)"},
      {"smiles": "CCCc1nc2c(c(=O)c3ccccc3n2C)c(=O)n1C1CCCCCC1", "Potency": "8.91 µM (active)"},
      {"smiles": "Cc1ccc(-c2nn(-c3ccccc3)cc2/C=C2\\SC(=S)N(CCCCCC(=O)O)C2=O)o1", "Potency": "22.4 µM (active)"},
      {"smiles": "COC(=O)c1ccc(-c2c(-c3ccccc3)ncc3cc(OC)c(OC)cc23)cc1", "Potency": "12.6 µM (active)"},
      {"smiles": "CCCOc1ccc(C2c3c(-c4ccccc4O)n[nH]c3C(=O)N2Cc2cccnc2)cc1", "note": "(centres undefined)", "Potency": "14.1 µM (active)"},
      {"smiles": "O=C(NC(Nc1nc2ccc([N+](=O)[O-])cc2s1)(C(F)(F)F)C(F)(F)F)c1ccccc1", "Potency": "3.55 µM (active)"},
      {"smiles": "CCCc1[nH]nc2c1C(c1ccc(OC)c(Cn3nc(C)c(Br)c3C)c1)C(C#N)=C(N)O2", "note": "(centres undefined)", "Potency": "31.6 µM (active)"},
      {"smiles": "COC(=O)c1cccc(N(C(=O)c2ccco2)C(C(=O)NC2CCCC2)c2ccco2)c1", "note": "(centres undefined)", "Potency": "22.4 µM (active)"},
      {"smiles": "COc1ccc(C(CCN(Cc2ccc(OC)c(OC)c2)C(=O)CCl)c2ccccc2)cc1", "note": "(centres undefined)", "Potency": "15.8 µM (active)"},
      {"smiles": "CCOC(=O)c1ccc(N2C(=O)c3n[nH]c(-c4ccco4)c3C2c2ccc(O)cc2)cc1", "note": "(centres undefined)", "Potency": "39.8 µM (active)"},
      {"smiles": "Cc1ccc2nc(N3C(=O)C(O)=C(C(=O)c4ccco4)C3c3cccc(O)c3)sc2c1", "note": "(centres undefined)", "Potency": "28.2 µM (active)"},
      {"smiles": "COc1ccc(Cl)cc1-n1c(=S)sc2c(=O)n(-c3ccc(F)cc3)c(SCC(=O)O)nc21", "Potency": "7.94 µM (active)"},
      {"smiles": "COc1cc(/C=C2/SC(=S)N(Cc3ccccc3)C2=O)cc(OC)c1O", "Potency": "39.8 µM (active)"},
      {"smiles": "CCCCOc1ccc(CN2C(=O)C(=O)c3cc(Br)cc(C)c32)cc1OC", "Potency": "22.4 µM (active)"},
      {"smiles": "Cc1nc(-c2ccc(Cl)cc2)sc1C(=O)CBr", "Potency": "44.7 µM (active)"},
      {"smiles": "Cc1nc(C)c(C(=O)N(c2ccc(C)c(C)c2)C(C(=O)NCc2ccco2)c2ccccc2)s1", "note": "(centres undefined)", "Potency": "17.8 µM (active)"},
      {"smiles": "CCOC(=O)c1oc2c(CN3CCN(CCO)CC3)c(O)c(CC)cc2c(=O)c1-c1nc2ccccc2s1", "Potency": "22.4 µM (active)"},
      {"smiles": "CCCCC(=O)NC(c1ccc(OC)c(OC)c1)c1ccc2cccnc2c1O", "note": "(centres undefined)", "activity change, negative = inhibition": -18.7},
      {"smiles": "N#CC1=C(N)C(C#N)(C#N)[C@H](c2ccsc2)[C@H]2COCC=C12", "Potency": "44.7 µM (active)"},
      {"smiles": "CCCNc1ncnc2c1c(-c1ccccc1)cn2-c1ccc(OCC)cc1", "Potency": "11.2 µM (active)"},
      {"smiles": "C(=N/Nc1cc(N2CCOCC2)nc(N2CCOCC2)n1)/c1ccccc1", "Potency": "39.8 µM (active)"},
      {"smiles": "Cn1c(COc2ccc(Cl)cc2)nc2ccccc2c1=O", "activity change, negative = inhibition": -16.1},
      {"smiles": "COc1cc(/C=C2/C(=O)ON=C2C)ccc1OCc1ccccc1F", "Potency": "44.7 µM (active)"},
      {"smiles": "CCC(C)(C)NC(=O)C(c1cccn1C)N(Cc1ccc(C)cc1)C(=O)Cn1nnc2ccccc21", "note": "(centres undefined)", "Potency": "25.1 µM (active)"},
      {"smiles": "O=C1c2cccc3cccc(c23)C(=O)N1CCCCCc1n[nH]c(=S)o1", "Potency": "39.8 µM (active)"}
    ]}
  ]
}
